PubChem BioAssay (NCATS)
Results filed as inconclusive are left out. Activity calls are given as the source filed them. Unless noted, calls come from the whole dose curve; as a rule, active = well fitted curve in the direction sought with a large enough effect; inconclusive = small, poorly fitted or top-dose-only effect, or another doubt; inactive = no such curve, though single readings can be large; an effect the other way counts as inactive or inconclusive.

Columns and labels:
[1] = P-glycoprotein substrates identified in KB-8-5-11 adenocarcinoma cell line, qHTS therapeutic library screen (AID 1346987); note: nearly all actives have a fitted effect of over 65% in size; note: potency is the fitted concentration of half-maximal effect
How it was run: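 Luminescence from CellTiter-Glo, read 5 min after addition, quantified survival of KB-8-5-11 (P-gp-overexpressing) cells exposed to compounds for 72 h. AC50 was derived from concentration-response curves.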

[2] = NS1 protein of Zika virus - qHTS assay to identify small molecule inhibitors in human HEK 293 cells (AID 1347053);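 note: series mostly up to about 46 µM; plate controls were infected untreated cells for no effect and uninfected cells for full effect; nearly all actives have a fitted effect of over 55% in size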
How it was run: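 Compound-treated (1 h pre-infection) HEK 293 cells infected with ZIKV MR766, MOI = 0.5; after 24 h at 37 C, NS1 read by TR-FRET; data normalized to uninfected and infected controls.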

[3] = qHTS of pediatric cancer cell lines to identify multiple opportunities for drug repurposing: Primary screen for TC32 cells (AID 1347089); note: % is set by controls: 0 for no effect and ±100 for the full control effect; nearly all actives have a fitted effect of over 60% in size
How it was run: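 In the primary qHTS, MIPE compounds were tested at 11 concentrations (0.78 nM to 46 µM) and NPC compounds at 8 (0.59 nM to 46 µM) on TC32 cells for 48 h. CellTiter-Glo luminescence gave viability.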

[4] = qHTS of pediatric cancer cell lines to identify multiple opportunities for drug repurposing: Primary screen for DAOY cells (AID 1347090);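 note: series mostly up to about 46 µM; plate controls were DMSO for no effect and bortezomib for full effect; nearly all actives have a fitted effect of over 55% in size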
How it was run: (§1)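 Viability measured as metabolically active cells via CellTiter-Glo luminescence following 48 hours of compound exposure, 11-point dilutions in confirmatory testing. 500-1,000 cells/well plated 5 hours before dosing; controls were DMSO and 2.3 µM bortezomib.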

[5] = qHTS of pediatric cancer cell lines to identify multiple opportunities for drug repurposing: Primary screen for SJ-GBM2 cells (AID 1347091);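 note: plate controls were DMSO neutral control for no effect and bortezomib for full effect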
How it was run: as §1

[6] = qHTS of pediatric cancer cell lines to identify multiple opportunities for drug repurposing: Primary screen for A673 cells (AID 1347092); note: % is set by controls: 0 for no effect and ±100 for the full control effect; nearly all actives have a fitted effect of over 45% in size
How it was run: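 48 h compound exposure, A673, 500-1,000 cells/well, 37 degrees C/5% CO2. MIPE: 11-point, 0.78 nM-46 µM; NPC: 8-point, 0.59 nM-46 µM (final). Readout CellTiter-Glo luminescence after 15 min RT.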

[7] = qHTS of pediatric cancer cell lines to identify multiple opportunities for drug repurposing: Primary screen for SK-N-MC cells (AID 1347093);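 note: series mostly up to about 46 µM; plate controls were DMSO neutral control for no effect and bortezomib for full effect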
How it was run: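 Metabolically active cells were quantified by ATP-dependent luminescence (CellTiter-Glo, 15 min at room temperature) following 48 h treatment. Cells had been plated at 500-1,000 per well and settled for 5 h beforehand.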

[8] = qHTS of pediatric cancer cell lines to identify multiple opportunities for drug repurposing: Primary screen for BT-37 cells (AID 1347094);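 note: series mostly up to about 57 µM; plate controls were DMSO for no effect and bortezomib for full effect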
How it was run: (§2)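 Quantitative HTS format: each compound titrated (MIPE 11 points from 0.78 nM, NPC 8 points from 0.59 nM) onto cells plated 5 hours earlier. After 48 h at 37 degrees C, CellTiter-Glo luminescence was recorded.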

[9] = qHTS of pediatric cancer cell lines to identify multiple opportunities for drug repurposing: Primary screen for NB-EBc1 cells (AID 1347095);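 note: plate controls were DMSO neutral control for no effect and bortezomib for full effect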
How it was run: as §2

[10] = qHTS of pediatric cancer cell lines to identify multiple opportunities for drug repurposing: Primary screen for U-2 OS cells (AID 1347096);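 note: plate controls were DMSO wells for no effect and bortezomib positive control wells for full effect; nearly all actives have a fitted effect of over 50% in size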
How it was run: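 Viability after 48 h compound treatment at 37C, 500-1,000 cells/well, read as ATP luminescence with CellTiter-Glo. Primary screens used 11-point (MIPE, 0.78 nM-46 µM) or 8-point (NPC, 0.59 nM-46 µM) final concentrations; follow-up screens used 11-point dilutions.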

[11] = qHTS of pediatric cancer cell lines to identify multiple opportunities for drug repurposing: Primary screen for Saos-2 cells (AID 1347097); note: % is set by controls: 0 for no effect and ±100 for the full control effect; nearly all actives have a fitted effect of over 40% in size
How it was run: as §2

[12] = qHTS of pediatric cancer cell lines to identify multiple opportunities for drug repurposing: Primary screen for SK-N-SH cells (AID 1347098);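 note: DMSO served as neutral control and bortezomib at 2.3 µM as positive control; % is set by controls: 0 for no effect and ±100 for the full control effect; nearly all actives have a fitted effect of over 65% in size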
How it was run: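 Cells (500-1,000/well) rested 5 h, then received compounds for 48 h; metabolically active cells were measured by CellTiter-Glo luminescence. Final concentrations spanned up to 46 µM (MIPE, 11-point) or 0.59 nM-46 µM (NPC, 8-point) in primary screens, 11-point in follow-ups.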

[13] = Natriuretic polypeptide receptor (hNpr1) antagonism - Pilot counterscreen GloSensor control cell line (AID 1347045; calls by dose curve; note: series mostly up to about 38 µM; % is set by controls: 0 for no effect and ±100 for the full control effect)
How it was run: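 Cells were first seeded and incubated overnight at 37C, then loaded with 2% GloSensor substrate for 2 h. Compounds were added for 30 min at room temperature, followed by a baseline read, 50 uM SNP and a final read after 20 min.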

[14] = target: Atrial natriuretic peptide receptor 1 (Homo sapiens) (UniProt P16066); test: Natriuretic polypeptide receptor (hNpr1) antagonism - Pilot screen (AID 1347049; calls by dose curve;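 note: agonist-evoked cGMP luminescence read 20 min after hNppA addition; series mostly up to about 58 µM; % is set by controls: 0 for no effect and ±100 for the full control effect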)
How it was run: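 cGMP-sensor HEK293/hNpr1 cells, 1500/well, plated overnight at 37C. 2% GloSensor reagent, 2 h RT. Compound (23 nL pin transfer) 30 min RT, baseline luminescence pre-read. 0.1 nM hNppA, 20 min RT, post-read.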

[15] = target: Atrial natriuretic peptide receptor 2 (Homo sapiens) (UniProt P20594); test: Natriuretic polypeptide receptor (hNpr2) antagonism - Pilot subtype selectivity assay (AID 1347050; calls by dose curve; note: % is set by controls: 0 for no effect and ±100 for the full control effect)
How it was run: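 Luminescence from a genetically encoded cGMP luciferase biosensor in hNpr2-expressing HEK293 cells is read before and 20 min after adding 1 nM hNppC. Test compounds, in interplate 1:5 titrations, are added 30-50 min ahead of the agonist.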

[16] = target: T1, Tyrosine-protein phosphatase non-receptor type substrate 1 (Homo sapiens) + Leukocyte surface antigen CD47 (Homo sapiens) (UniProt P78324+Q08722); test: CD47-SIRPalpha protein protein interaction - LANCE assay qHTS validation (AID 1347057; active = well fitted curve in the direction sought with a large enough effect in the signal ratio, with a control signal flat, not every such curve was filed as active; the % refers to the signal ratio; note: series mostly up to about 38 µM; 0% is about no effect)
How it was run: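 Inhibition of soluble CD47/SIRPalpha ectodomain association by titrated compounds, measured as 665/615 nm time-resolved FRET ratio after sequential 30 min room-temperature incubations.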

[17] = target: T1, Tyrosine-protein phosphatase non-receptor type substrate 1 (Homo sapiens) + Leukocyte surface antigen CD47 (Homo sapiens); test: CD47-SIRPalpha protein protein interaction - HTRF assay qHTS validation (AID 1347058; active = well fitted curve in the direction sought with a large enough effect in the signal ratio, not every such curve was filed as active; the % refers to the signal ratio; note: series mostly up to about 38 µM; 0% is about no effect)
How it was run: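 Soluble extracellular domains (6His-CD47, Avi-tag-biotinylated SIRPalpha) in PBS pH 7.4 with 0.05% IGEPAL CA-630. Compounds were preincubated 30 min at RT with CD47 and anti-His-Eu, then SIRPalpha and SAV-XL665 were added. TR-FRET 665/615 ratio.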

[18] = target: T1, Tyrosine-protein phosphatase non-receptor type substrate 1 (Homo sapiens) + Leukocyte surface antigen CD47 (Homo sapiens); test: CD47-SIRPalpha protein protein interaction - Alpha assay qHTS validation (AID 1347059);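 note: bead proximity luminescence from CD47 binding SIRPalpha after compound preincubation with SIRPalpha; % is set by controls: 0 for no effect and ±100 for the full control effect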
How it was run: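 SIRPalpha-biotin 25 nM + cpd, 30 min RT, dark; add CD47-His 12.5 nM, 30 min; add Ni-NTA/SAV beads 10 ug/mL, 30 min; AlphaScreen. Buffer PBS pH 7.4 + 0.05% IGEPAL CA-630. Non-biotinylated SIRPalpha as control inhibitor.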

[19] = target: Parathyroid hormone/parathyroid hormone-related peptide receptor (Homo sapiens) (UniProt Q03431); test: qHTS for PTHR1 Agonists: Optimization Screen against the NCGC LOPAC library (AID 1347079);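 note: GloSensor cAMP luminescence in HEK-293 GP2 cells expressing human PTHR1 with IBMX; 0% is about no effect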
How it was run: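 HEK-293 GP2 cells, PTHR1 + GloSensor cAMP; 3000 cells/well, o/n. Luciferin + IBMX 0.5mM each (stock), 1 hr 37C. Cpd titration, 1 hr 37C. Lum after 15 min RT. Ctrl M-PTH(1-15) top 10uM.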

T1 sequence (P78324 whole entry, looked up, the tested form may be a part): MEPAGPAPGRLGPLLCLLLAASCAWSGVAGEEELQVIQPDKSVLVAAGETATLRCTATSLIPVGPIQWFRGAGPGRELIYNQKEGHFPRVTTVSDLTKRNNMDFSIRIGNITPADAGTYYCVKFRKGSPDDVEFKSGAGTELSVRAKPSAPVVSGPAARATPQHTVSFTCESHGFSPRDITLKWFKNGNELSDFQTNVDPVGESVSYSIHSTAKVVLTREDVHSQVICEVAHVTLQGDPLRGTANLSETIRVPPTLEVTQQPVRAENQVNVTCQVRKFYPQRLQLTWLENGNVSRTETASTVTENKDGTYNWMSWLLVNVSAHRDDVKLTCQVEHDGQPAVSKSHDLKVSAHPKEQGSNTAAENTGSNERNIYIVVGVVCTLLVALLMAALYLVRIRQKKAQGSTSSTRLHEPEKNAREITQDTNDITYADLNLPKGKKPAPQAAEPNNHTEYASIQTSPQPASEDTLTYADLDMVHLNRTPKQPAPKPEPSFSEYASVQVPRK
T1 sequence (Q08722 whole entry, looked up, the tested form may be a part): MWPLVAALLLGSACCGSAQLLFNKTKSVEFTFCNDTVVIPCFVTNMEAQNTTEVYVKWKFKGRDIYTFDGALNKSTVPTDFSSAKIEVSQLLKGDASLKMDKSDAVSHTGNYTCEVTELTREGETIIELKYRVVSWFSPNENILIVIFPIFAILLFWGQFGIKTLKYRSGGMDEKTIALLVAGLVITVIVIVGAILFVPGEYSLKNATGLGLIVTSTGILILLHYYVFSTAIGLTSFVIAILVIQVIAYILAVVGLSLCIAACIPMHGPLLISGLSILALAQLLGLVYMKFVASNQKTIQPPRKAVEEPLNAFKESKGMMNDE
Parathyroid hormone/parathyroid hormone-related peptide receptor (Homo sapiens), sequence (Q03431 whole entry, looked up): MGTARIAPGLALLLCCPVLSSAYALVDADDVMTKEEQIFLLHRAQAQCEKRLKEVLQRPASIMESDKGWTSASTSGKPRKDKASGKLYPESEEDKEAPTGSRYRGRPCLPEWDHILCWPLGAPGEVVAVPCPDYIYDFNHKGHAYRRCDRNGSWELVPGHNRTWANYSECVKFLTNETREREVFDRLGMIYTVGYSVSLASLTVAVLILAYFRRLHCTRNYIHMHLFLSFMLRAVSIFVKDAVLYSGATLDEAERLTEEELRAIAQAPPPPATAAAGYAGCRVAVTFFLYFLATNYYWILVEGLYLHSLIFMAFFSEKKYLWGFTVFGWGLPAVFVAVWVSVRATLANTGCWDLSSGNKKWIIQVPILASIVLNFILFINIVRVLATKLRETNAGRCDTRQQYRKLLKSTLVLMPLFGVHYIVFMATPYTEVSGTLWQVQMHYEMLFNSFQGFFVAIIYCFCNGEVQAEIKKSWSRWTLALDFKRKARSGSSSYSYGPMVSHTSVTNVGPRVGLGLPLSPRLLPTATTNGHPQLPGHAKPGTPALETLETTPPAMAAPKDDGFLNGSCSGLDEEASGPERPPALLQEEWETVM
Atrial natriuretic peptide receptor 1 (Homo sapiens), sequence (P16066 whole entry, looked up): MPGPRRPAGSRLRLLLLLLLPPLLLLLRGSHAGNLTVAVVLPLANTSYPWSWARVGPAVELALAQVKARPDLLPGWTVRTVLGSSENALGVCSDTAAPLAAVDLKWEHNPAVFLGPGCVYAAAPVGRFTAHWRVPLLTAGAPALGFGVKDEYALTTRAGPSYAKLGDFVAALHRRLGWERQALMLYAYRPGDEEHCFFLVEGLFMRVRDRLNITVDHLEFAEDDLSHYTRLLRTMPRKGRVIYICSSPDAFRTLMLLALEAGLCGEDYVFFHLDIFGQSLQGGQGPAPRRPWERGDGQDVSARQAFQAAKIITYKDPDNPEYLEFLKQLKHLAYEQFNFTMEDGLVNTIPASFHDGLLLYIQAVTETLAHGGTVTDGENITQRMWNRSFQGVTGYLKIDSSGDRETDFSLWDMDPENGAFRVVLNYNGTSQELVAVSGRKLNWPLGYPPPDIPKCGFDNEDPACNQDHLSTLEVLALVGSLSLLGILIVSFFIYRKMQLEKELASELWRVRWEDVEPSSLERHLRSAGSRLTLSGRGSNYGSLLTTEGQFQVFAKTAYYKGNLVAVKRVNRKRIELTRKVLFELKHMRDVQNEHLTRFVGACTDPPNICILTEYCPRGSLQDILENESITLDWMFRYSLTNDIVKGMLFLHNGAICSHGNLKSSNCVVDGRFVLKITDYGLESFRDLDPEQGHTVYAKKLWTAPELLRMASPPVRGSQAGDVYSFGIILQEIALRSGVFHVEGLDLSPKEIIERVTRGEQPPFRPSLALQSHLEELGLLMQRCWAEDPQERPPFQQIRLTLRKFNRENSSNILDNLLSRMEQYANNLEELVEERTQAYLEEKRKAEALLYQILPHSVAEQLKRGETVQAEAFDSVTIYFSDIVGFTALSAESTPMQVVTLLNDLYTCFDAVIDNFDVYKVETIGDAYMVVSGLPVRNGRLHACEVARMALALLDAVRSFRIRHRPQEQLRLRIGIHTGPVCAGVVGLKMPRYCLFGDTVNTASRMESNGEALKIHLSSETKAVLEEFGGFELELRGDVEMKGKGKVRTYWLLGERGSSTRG
Atrial natriuretic peptide receptor 2 (Homo sapiens), sequence (P20594 whole entry, looked up): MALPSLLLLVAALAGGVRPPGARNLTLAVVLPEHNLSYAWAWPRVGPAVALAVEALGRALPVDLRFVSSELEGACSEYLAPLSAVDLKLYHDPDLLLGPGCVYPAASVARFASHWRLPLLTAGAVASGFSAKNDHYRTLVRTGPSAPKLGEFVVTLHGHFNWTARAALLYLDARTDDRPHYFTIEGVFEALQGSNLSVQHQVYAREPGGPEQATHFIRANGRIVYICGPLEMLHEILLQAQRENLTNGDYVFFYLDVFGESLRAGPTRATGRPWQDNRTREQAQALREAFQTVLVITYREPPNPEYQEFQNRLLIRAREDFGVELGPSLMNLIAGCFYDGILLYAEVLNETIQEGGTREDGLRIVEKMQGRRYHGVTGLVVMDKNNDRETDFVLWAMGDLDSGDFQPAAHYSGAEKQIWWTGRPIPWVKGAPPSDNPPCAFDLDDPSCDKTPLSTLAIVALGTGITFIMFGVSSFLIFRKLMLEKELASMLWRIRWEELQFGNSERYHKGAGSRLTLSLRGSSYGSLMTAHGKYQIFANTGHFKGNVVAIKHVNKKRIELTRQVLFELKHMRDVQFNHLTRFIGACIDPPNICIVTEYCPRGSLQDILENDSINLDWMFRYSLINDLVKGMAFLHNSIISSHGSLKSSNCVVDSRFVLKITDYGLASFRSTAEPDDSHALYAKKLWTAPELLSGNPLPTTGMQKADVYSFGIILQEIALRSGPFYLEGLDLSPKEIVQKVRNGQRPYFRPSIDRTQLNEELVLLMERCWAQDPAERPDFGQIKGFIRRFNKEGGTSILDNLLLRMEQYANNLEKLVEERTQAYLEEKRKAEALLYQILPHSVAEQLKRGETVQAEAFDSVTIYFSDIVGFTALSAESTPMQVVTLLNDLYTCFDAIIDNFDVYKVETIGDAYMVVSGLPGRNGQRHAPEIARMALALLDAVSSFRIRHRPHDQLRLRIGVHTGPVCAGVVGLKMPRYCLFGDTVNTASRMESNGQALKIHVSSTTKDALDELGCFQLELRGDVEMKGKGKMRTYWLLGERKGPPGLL

Cc1ncc(CO)c(C=O)c1O
inactive: Potency [1] | Potency [2] | Potency [3] | Potency [4] | Potency [5] | Potency [6] | Potency [7] | Potency [8] | Potency [9] | Potency [10]

CC1(C)OC[C@@H]2O[C@@]3(C(=O)O)OC(C)(C)O[C@H]3[C@@H]2O1
inactive: Potency [1] | Potency [2] | Potency [3] | Potency [4] | Potency [5] | Potency [6] | Potency [7] | Potency [8] | Potency [9] | Potency [10] | Potency [11] | Potency [12]

CCOCCn1c(N2CCCN(C)CC2)nc2ccccc21
inactive: Potency [1] | Potency [2] | Potency [3] | Potency [4] | Potency [5] | Potency [6] | Potency [7] | Potency [8] | Potency [9] | Potency [10] | Potency [11]

CN(C)CCOC(=O)C(c1ccccc1)C1(O)CCCC1 (stereo unspecified)
inactive: Potency [1] | Potency [2] | Potency [3] | Potency [4] | Potency [5] | Potency [6] | Potency [7] | Potency [8] | Potency [9] | Potency [10] | Potency [11] | Potency [12]

Cc1cc(C)cc(OCC2CNC(=O)O2)c1 (stereo unspecified)
inactive: Potency [1] | Potency [2] | Potency [3] | Potency [4] | Potency [5] | Potency [6] | Potency [7] | Potency [8] | Potency [9] | Potency [10] | Potency [11]

CN1CCN(c2c(F)cc3c(=O)c(C(=O)O)cn4c3c2SCC4)CC1
inactive: Potency [1] | Potency [2] | Potency [3] | Potency [4] | Potency [5] | Potency [6] | Potency [7] | Potency [8] | Potency [9] | Potency [10] | Potency [11] | Potency [12]

CC(CNC1CCCCC1)OC(=O)c1ccccc1 (stereo unspecified)
inactive: Potency [1] | Potency [2] | Potency [3] | Potency [4] | Potency [5] | Potency [6] | Potency [7] | Potency [8] | Potency [9] | Potency [10]

CC(C)Cn1cnc2c1c(=O)n(C)c(=O)n2C
inactive: Potency [1] | Potency [2] | Potency [3] | Potency [4] | Potency [5] | Potency [6] | Potency [7] | Potency [8] | Potency [9] | Potency [10] | Potency [11] | Potency [12]

CC(C)Nc1cccnc1N1CCN(C(=O)c2cc3cc(NS(C)(=O)=O)ccc3[nH]2)CC1
inactive: Potency [1] | Potency [2] | Potency [3] | Potency [4] | Potency [5] | Potency [6] | Potency [7] | Potency [8] | Potency [9] | Potency [10] | Potency [11] | Potency [12]

N=C(N)N1CCc2ccccc2C1
inactive: Potency [1] | activity change, negative = inhibition [2] -16.4% [at 4.81 µM] | activity change, negative = cytotoxic [3] 1.67% [at 4.81 µM] | activity change, negative = cytotoxic [4] -21.6% [at 4.84 µM] | activity change, negative = cytotoxic [5] 1.07% [at 4.84 µM] | activity change, negative = cytotoxic [6] -18% [at 4.84 µM] | activity change, negative = cytotoxic [7] -27.9% [at 4.84 µM] | activity change, negative = cytotoxic [8] -4.38% [at 6.03 µM] | activity change, negative = cytotoxic [9] 5.74% [at 4.84 µM] | activity change, negative = cytotoxic [10] -4.95% [at 4.84 µM]

Cc1cccc(C)c1NC(=O)c1ccccc1C(=O)O
inactive: Potency [1] | Potency [2] | Potency [3] | Potency [4] | Potency [5] | Potency [6] | Potency [7] | Potency [8] | Potency [9] | Potency [10] | Potency [11] | Potency [12]

CC(=O)OCC(=O)[C@H]1CC[C@H]2[C@@H]3CCC4=CC(=O)CC[C@]4(C)[C@H]3CC[C@]12C
inactive: Potency [2] | Potency [3] | Potency [4] | Potency [5] | Potency [6] | Potency [7] | Potency [8] | Potency [9] | Potency [10] | Potency [11] | Potency [12]
active: Potency [1] 7.31 µM

CC(C)(C)NC[C@H](O)COc1nsnc1N1CCOCC1
inactive: Potency [1] | outcome [13] | outcome [14] | outcome [15] | Potency [2] | outcome [16] | outcome [17] | outcome [18] | outcome [19] | Potency [3] | Potency [4] | Potency [5] | Potency [7] | Potency [8] | Potency [9] | Potency [10] | Potency [11] | Potency [12]

Cc1cc(-c2ccccc2)nnc1NCCN1CCOCC1
inactive: Potency [1] | Potency [2] | Potency [3] | Potency [4] | Potency [5] | Potency [6] | Potency [7] | Potency [8] | Potency [9] | Potency [10] | Potency [11] | Potency [12]

CC(=O)Nc1ccc(S(=O)(=O)Nc2ccc([N+](=O)[O-])cc2)cc1
inactive: Potency [1] | Potency [2] | Potency [3] | Potency [4] | Potency [5] | Potency [6] | Potency [7] | Potency [8] | Potency [9] | Potency [10] | Potency [11]

CC(C)(Cc1c[nH]c2ccccc12)NCC(O)COc1ccccc1C#N (stereo unspecified)
inactive: Potency [1] | Potency [2] | Potency [3] | Potency [4] | Potency [5] | Potency [6] | Potency [7] | Potency [8] | Potency [9] | Potency [10] | Potency [11]

C=C[C@H]1CN2CC[C@H]1C[C@H]2[C@H](O)c1ccnc2ccc(OC)cc12
inactive: Potency [1] | Potency [2] | Potency [3] | Potency [4] | Potency [5] | Potency [6] | Potency [7] | Potency [8] | Potency [9] | Potency [10] | Potency [11]

CC1(COc2ccc(CC3SC(=O)NC3=O)cc2)CCCCC1 (stereo unspecified)
inactive: Potency [1] | Potency [2] | Potency [3] | Potency [4] | Potency [5] | Potency [6] | Potency [7] | Potency [8] | Potency [9] | Potency [10]

COc1ccc(CCN(C)CCCN2CCc3cc(OC)c(OC)cc3CC2=O)cc1OC
inactive: Potency [1] | Potency [2] | Potency [3] | Potency [4] | Potency [5] | Potency [6] | Potency [7] | Potency [8] | Potency [9] | Potency [10] | Potency [11] | Potency [12]
